About 1,700 (3.3%) of roughly 52,000 compounds were called active. Only a selection was taken, and actives are over-represented in it overall. Unmarked numbers belong to inactive results. Cut-off read from the data, not from the text of the source: active = survival mostly below about 52% (no sharp cut-off); inactive = mostly above about 56%.
The molecules below were run on Wild type (assay: growth inhibition of S. aureus wild type versus tarO mutant, primary screen, teichoic acid synthesis inhibitors, RN4220, OD600 (AID 463173)). Conditions: S. aureus RN4220 wild type/DeltatarO growth, OD600, 18 h, active compounds read low, concentration not given here.

Row | Structure (SMILES) | survival
1 | CN1CCC2(CC1)CC(NC=O)c1ccccc1O2 (configuration not stated) | 108%
2 | Cc1ccccc1-n1c(/C=C/c2ccccc2F)nc2ccccc2c1=O | 7% (active)
3 | CCOC(=O)c1ccc(NC(=O)c2sc3nc4c(cc3c2N)N2CCC4CC2)cc1 | 84%
4 | O=c1c2ccccc2nc(/C=C/c2ccccc2)n1-c1ccccc1F | 97%
5 | Cc1ccc(Cl)cc1NC(=O)N(Cc1ccc2c(c1)OCO2)C1CCN(Cc2ccccc2)CC1 | 14% (active)
6 | Cc1ccccc1-n1c(/C=C/c2ccc(N(C)C)cc2)nc2ccccc2c1=O | 7% (active)
7 | COc1ccccc1-n1c(/C=C/c2ccccc2)nc2ccccc2c1=O | 80%
8 | O=c1c2ccccc2nc(/C=C\c2ccc(F)cc2)n1-c1ccccc1F | 71%
9 | Nc1c(C(=O)Nc2ccc(F)c(Cl)c2)sc2nc3c(cc12)N1CCC3CC1 | 105%
10 | CCOC(=O)c1ccc(NC(=O)CSc2nc3c(cc2C#N)N2CCC3CC2)cc1 | 84%
11 | N#Cc1cc2c(nc1SCC(=O)Nc1ccc(F)c(Cl)c1)C1CCN2CC1 | -2% (active)
12 | COc1ccccc1NC(=O)N(Cc1ccc2c(c1)OCO2)C1CCN(Cc2ccccc2)CC1 | 78%
13 | CCOc1ccc2nc(NC(=O)c3cccn(Cc4ccc(C)cc4)c3=O)sc2c1 | 76%
14 | CCCc1nc2ccccc2c(=O)n1-c1ccccc1 | 127%
15 | CCCCCn1c(=O)c(C(=O)Nc2ccccc2S(N)(=O)=O)c(O)c2ccccc21 | 0% (active)
16 | CN(C)c1ccc(NC(=O)c2sc3nc4c(cc3c2N)N2CCC4CC2)cc1 | 114%
17 | CC(C)C(=O)c1cn(Cc2ccccc2C#N)c2ccccc12 | 115%
18 | O=C(Nc1ccc(Br)cc1C(=O)c1ccccc1Cl)c1ccccc1F | 76%
19 | Cc1ccc(-n2c(/C=C\c3ccc(F)c(F)c3)nc3ccccc3c2=O)c(C)c1 | 68%
20 | O=C(COc1ccc(Br)cc1)Nc1ccc(Cl)cc1C(=O)c1ccccc1 | 72%
21 | Cn1cc(C=C(C#N)C#N)c2ccccc21 | 114%
22 | Cc1cccc2sc(NC(=O)c3cccn(Cc4ccccc4)c3=O)nc12 | 78%
23 | CC(=O)N1CC(=O)Nc2ccc(F)cc2C1c1ccccc1 (configuration not stated) | 82%
24 | Cc1ccc(NC(=O)N(Cc2ccc3c(c2)OCO3)C2CCN(Cc3ccccc3)CC2)cc1Cl | 133%
25 | Cc1cccc(-n2c(/C=C/c3c(C)[nH]c4ccccc34)nc3ccccc3c2=O)c1 | 108%

Row | Structure (SMILES) | survival
26 | CCCCn1c(=O)c(C(=O)NC)c(O)c2ccccc21 | 112%
27 | NC(=O)CN1C2CCC1CC(NC(=O)C1CC1)C2 (configuration not stated) | 103%
28 | COc1cccc(-n2c(/C=C\c3ccc(Cl)cc3)nc3ccccc3c2=O)c1 | 48%
29 | COC(=O)C1=C(C)OC(N)=C(C#N)C12C(=O)Nc1ccc(C)cc12 (configuration not stated) | 96%
30 | Cc1ccc(NC(=O)N(Cc2ccc3c(c2)OCO3)C2CCN(Cc3ccccc3)CC2)cc1C | -1% (active)
31 | O=C(Nc1ccc(Cl)cc1C(=O)c1ccccc1)c1ccccc1Br | 5% (active)
32 | Cc1cc(NC(=O)c2cccn(Cc3cccc(Cl)c3)c2=O)no1 | 72%
33 | Cc1cccc(-n2nc(C)c3c2NC(=O)CSC3c2ccccc2Cl)c1 (configuration not stated) | 64%
34 | Cc1c(C(c2ccc(Br)cc2)c2c(O)c3ccccc3oc2=O)c(=O)n(-c2ccccc2)n1C (configuration not stated) | 69%
35 | Cc1cccc(Cn2cccc(C(=O)Nc3nnc(C)s3)c2=O)c1 | 71%
36 | O=C1NC(=O)N(Cc2ccco2)C(=O)/C1=C\c1ccco1 | 111%
37 | CCCOc1ccc(C2SCC(=O)Nc3c2c(C)nn3-c2cccc(C)c2)cc1OC (configuration not stated) | 62%
38 | Cc1ccc(OCC(=O)Nc2ccc(Cl)cc2C(=O)c2ccccc2)cc1C | 75%
39 | CCOc1ccc(-n2c(/C=C/c3ccccc3)nc3ccccc3c2=O)cc1 | 136%
40 | O=C(Nc1ccc2c(c1)OCO2)c1cccn(Cc2ccc(F)cc2)c1=O | 59%
41 | N#Cc1cccc(NC(=O)CSc2nc3c(cc2C#N)N2CCC3CC2)c1 | 76%
42 | Cc1cccc(-c2nc(CN3C(=O)CN=C(c4ccccc4)c4ccccc43)c(C)o2)c1 | 2% (active)
43 | CCCc1nc(SC)ncc1C(=O)Nc1ccc(Cl)cc1C(=O)c1ccccc1 | 84%
44 | Nc1c(C(=O)Nc2ccc(OC(F)(F)F)cc2)sc2nc3c(cc12)N1CCC3CC1 | 167%
45 | COc1cccc(-n2c(/C=C/c3cccc(C)c3)nc3ccccc3c2=O)c1 | 0% (active)
46 | O=S1(=O)N(Cc2ccccc2)CCCN1Cc1cccc(Cl)c1 | 78%
47 | N#Cc1cc2c(nc1SCC(=O)Nc1cccc(F)c1)C1CCN2CC1 | -3% (active)
48 | Cc1ccc(Cn2cccc(C(=O)Nc3cc(C)on3)c2=O)cc1 | 81%
49 | O=C(c1ccc2c(c1)N(Cc1ccc(F)cc1Cl)C(=O)c1ccccc1S2)N1CCC2(CC1)OCCO2 | 78%
50 | CCCCc1nn2c(=O)cc(COC(=O)Cc3ccccc3)nc2s1 | 84%

Row | Structure (SMILES) | survival
51 | CCc1cc2c(s1)NC(=O)CN=C2c1cccs1 | 112%
52 | CC(C)(C)c1ccc(OCC(=O)Nc2ccc(Cl)cc2C(=O)c2ccccc2)cc1 | 63%
53 | Cc1ccccc1-n1c(/C=C/c2c(C)[nH]c3ccccc23)nc2ccccc2c1=O | 6% (active)
54 | Cn1c(=O)n(C)c2cc(CNCCc3ccc(F)cc3)ccc21 | 86%
55 | CC(=O)c1ccc(NC(=O)c2sc3nc4c(cc3c2N)N2CCC4CC2)cc1 | 95%
56 | COc1ccc(CC2C(=O)N(C)C(=O)N(C)C2=O)cc1 | 112%
57 | COc1ccc(-c2nc(CN3C(=O)CN=C(c4ccccc4)c4ccccc43)c(C)o2)cc1OC | 96%
58 | Nc1c2c(nc3sc4c(c13)CCCC4)CCCC2 | 118%
59 | Nc1c(C(=O)Nc2ccc(Cl)cc2)sc2nc3c(cc12)N1CCC3CC1 | 95%
60 | COC(=O)c1ccc(NC(=O)c2cccn(Cc3ccccc3C)c2=O)cc1 | 88%
61 | COc1ccc(C(=O)Nc2ccc(Cl)cc2C(=O)c2ccccc2)c(OC)c1 | -2% (active)
62 | CC(c1ccccc1F)n1cc(C(=O)NC2CCCC2)nn1 (configuration not stated) | 103%
63 | Nc1c(C(=O)Nc2ccc(Cl)c(C(F)(F)F)c2)sc2nc3c(cc12)N1CCC3CC1 | 1% (active)
64 | Cc1ccc2scc(N3CCN(C)CC3)c(=O)c2c1 | 136%
65 | Cc1cc(-n2c(/C=C/c3ccc(Br)s3)nc3ccccc3c2=O)ccc1Br | 66%
66 | COc1ccc(NC(=O)CCc2nc(C3=CCN(Cc4cccc(Cl)c4)CC3)no2)cc1OC | 76%
67 | COc1ccc(-c2nc(CN3C(=O)CN=C(c4ccccc4)c4ccccc43)c(C)o2)cc1 | 93%
68 | C1CNC2NCCNC2N1 (configuration not stated) | 125%
69 | O=C(Nc1ccc(Cl)cc1C(=O)c1ccccc1)c1cc(Cl)cc(Cl)c1 | 140%
70 | CC(C)(C)c1ccc(C(=O)Nc2ccc(Cl)cc2C(=O)c2ccccc2)cc1 | 3% (active)
71 | Cc1ccc(-c2nc(CN3C(=O)CN=C(c4ccccc4)c4ccccc43)c(C)o2)cc1 | 72%
72 | CCCSc1nc2ccccc2c(=O)n1-c1ccccc1OC | -1% (active)
73 | O=C(Nc1ccc(Br)cc1C(=O)c1ccccc1)c1ccccc1 | -1% (active)
74 | O=c1[nH]c2ccccc2c(=O)n1-c1ccc(Cl)c(Cl)c1 | 91%
75 | Nc1c(C(=O)Nc2ccc(Br)cc2F)sc2nc3c(cc12)N1CCC3CC1 | 134%

Row | Structure (SMILES) | survival
76 | O=C(Nc1ccc(Br)cc1C(=O)c1ccccc1Cl)c1ccc(Br)cc1 | 136%
77 | c1cc(C2CCNCC2)ccn1 | 104%
78 | CCC(N)C(=O)c1ccc(Cl)cc1 (configuration not stated) | 105%
79 | CSc1nc2ccccc2c(=O)n1-c1ccccc1C | 107%
80 | Cc1ccc(CN2C(=O)c3ccccc3Sc3ccc(C(=O)N4CCC5(CC4)OCCO5)cc32)cc1 | 75%
81 | COc1ccccc1C1SCC(=O)Nc2c1c(C)nn2-c1cccc(C)c1 (configuration not stated) | -10% (active)
82 | O=C(COc1ccccc1)N1CCN(Cc2ccc(Br)cc2)CC1 | 100%
83 | CN1CCc2c(C#N)c(Cl)nc(NCc3ccccc3)c2C1 | 103%
84 | CCSc1nnc(NC(=O)c2cccn(Cc3ccccc3Cl)c2=O)s1 | 71%
85 | O=C1NC(=O)C(C(CC(=O)c2ccccc2)c2ccccc2)C(=O)N1 (configuration not stated) | 116%
86 | N#Cc1cc2c(nc1SCC(=O)Nc1cccc(C(F)(F)F)c1)C1CCN2CC1 | 0% (active)
87 | COc1ccc(CN2C(=O)CC(=O)NC2=S)cc1 | 107%
88 | O=C(Nc1ccc2c(c1)OCO2)c1cccn(Cc2cccc([N+](=O)[O-])c2)c1=O | 77%
89 | N#Cc1cc2c(nc1SCC(=O)Nc1ccc(Cl)c(C(F)(F)F)c1)C1CCN2CC1 | 2% (active)
90 | CCc1ccc(OCC(=O)N2CCN(CCc3ccccn3)CC2)cc1 | 83%
91 | CN1C(=O)C(=Cc2ccco2)C(=O)N(C)C1=O | 109%
92 | O=C1CN=C(c2ccccc2Cl)c2cc(Cl)ccc2N1Cc1cccc(Cl)c1 | 128%
93 | Cc1cccc(CN2CCN(C(=O)COc3ccccc3)CC2)c1 | 108%
94 | Cc1oc(-c2ccc(Cl)cc2)nc1CN1C(=O)CN=C(c2ccccc2)c2ccccc21 | 80%
95 | CCOc1ccc(CC2(CCc3ccncc3)C(=O)NC(=O)NC2=O)cc1 | 96%
96 | CCCOc1ccc(CCN)cc1Cl | 107%
97 | O=c1c2ccccc2nc(/C=C/c2ccccc2F)n1-c1cccc(O)c1 | 11% (active)
